Experimental data published in PubChem BioAssay (Tox21).
Several values for one entry are separate records, joined by “and”; a condition that tells them apart may be missing. Equal values may be shown once. Inconclusive results are not listed. Activity calls are given as the source filed them. Unless noted, the call rests on the fitted dose curve; in most records, active means well fitted curve in the direction sought with a large enough effect in the repeat runs; inconclusive means weak or mixed curves; inactive means no such curve, though single readings can be large; an effect the other way counts as inactive or inconclusive.

Tests used:
[1] = qHTS assay for small molecule agonists of the p53 signaling pathway (AID 651631; calls by dose curve; further: nearly all actives have a fitted effect of over 15% in size)
Method in brief: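 Readout was fluorescence from the LiveBLAzer FRET substrate, applied for 2 h at room temperature after 16 h compound exposure at 37 °C. Cells were the p53RE-bla HCT-116 line, with beta-lactamase driven by p53 response elements.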

[2] = qHTS assay for small molecules that induce genotoxicity in human embryonic kidney cells expressing luciferase-tagged ATAD5 (AID 651632); further: nearly all actives have a fitted effect of over 15% in size
Method in brief: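 Reporter cells (HEK293T) express luciferase-tagged ATAD5, a protein that accumulates after DNA damage. Treat 16 hr at 37C/5% CO2, add Amplite, wait 30 min at RT, and read luminescence.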

[3] = qHTS assay for small molecule agonists of the p53 signaling pathway - cell viability (AID 651633; calls by dose curve; further: series mostly up to about 83 µM; nearly all actives have a fitted effect of over 30% in size)
Method in brief: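 p53RE-bla cells were treated with compound for 16 hours at 37 C. Cytotoxicity was then measured as CellTiter-Glo luminescence after 30 min at room temperature.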

[4] = qHTS assay for small molecules that induce genotoxicity in human embryonic kidney cells expressing luciferase-tagged ATAD5 - cell viability (AID 651634; calls by dose curve; further: nearly all actives have a fitted effect of over 25% in size)
Method in brief: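 Seeding of 2,000 HEK293T ATAD5-luciferase cells per well preceded pin-tool compound transfer. Plates sat 15.5 hr at 37C under 5% CO2, then fluorescence was read after 30 min with CellTiter-Fluor.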

[5] = qHTS assay for small molecule disruptors of the mitochondrial membrane potential - cell viability (AID 720634; calls by dose curve; further: nearly all actives have a fitted effect of over 20% in size; further: potency means the concentration at half of the fitted maximal effect)
Method in brief: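 Measuring cytotoxicity alongside mitochondrial potential, the screen quantified ATP by luminescence in HepG2 cells after 1 hr compound incubation and a 30 min room-temperature CellTiter-Glo step.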

[6] = qHTS assay for small molecule disruptors of the mitochondrial membrane potential (AID 720635); further: potency means the concentration at half of the fitted maximal effect
Method in brief: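 HepG2 cells exposed to compound 1 hr at 37C, then Mito-MPS dye 30 min. Ratio read of aggregate (540/590 nm) versus monomer (490/535 nm) fluorescence.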

[7] = qHTS assay to test for compound auto fluorescence at 590 nm (red) in HepG2 cells (AID 720674)
Method in brief: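 Fluorescence at 590 nm emission following 540 nm excitation was recorded from HepG2 wells one hour after compound transfer, with DMSO-only wells as vehicle and Rose Bengal sodium equivalency as the scale.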

[8] = qHTS assay to test for compound auto fluorescence at 535 nm (green) in HepG2 cells (AID 720675)
[9] = qHTS assay to test for compound auto fluorescence at 460 nm (blue) in HEK293 cells (AID 720678)
Method in brief: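 HEK293, 2,000 cells/well, 10% dialyzed FBS; attach 4-5 hr 37C; pin compound or DMSO; o/n 37C/5% CO2; fluorescence 405/460 nm; triamterene-equivalent units.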

[10] = qHTS assay to test for compound auto fluorescence at 590 nm (red) in HEK293 cells (AID 720679)
Method in brief: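 Intensity at 540nm excitation and 590nm emission is reported as Rose Bengal sodium-equivalent autofluorescence. Measurements followed overnight exposure (37C, 5% CO2) of HEK293 cells, 2,000 per well, to 23 nL compound.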

[11] = qHTS assay to test for compound auto fluorescence at 535 nm (green) in HEK293 cells (AID 720680)
[12] = qHTS assay to test for compound auto fluorescence at 460 nm (blue) in HEK293 cell free culture (AID 720681)
Method in brief: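 Compounds were added to cell-free DMEM with 10% FBS and fluorescence read directly. The blue channel used 405 nm excitation and 460 nm emission, with triamterene as the reference fluorophore.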

[13] = qHTS assay to test for compound auto fluorescence at 535 nm (green) in HEK293 cell free culture (AID 720682)
Method in brief: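 Compounds were pin-transferred into cell-free DMEM with 10% FBS, and green fluorescence was read at excitation 485 nm and emission 535 nm. Intensities were expressed as fluorescein-equivalent values.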

[14] = qHTS assay to test for compound auto fluorescence at 590 nm (red) in HEK293 cell free culture (AID 720683)
Method in brief: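 Cell-free wells of DMEM with 10% FBS received compound, and intrinsic fluorescence was read at excitation/emission 540/590 nm. Values expressed as equivalence to Rose Bengal sodium.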

[15] = qHTS assay to test for compound auto fluorescence at 590 nm (red) in HepG2 cell free culture (AID 720684)
Method in brief: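 Compounds are added to culture medium (MEM, 10% FBS) lacking cells, then fluorescence is read at excitation 540 nm, emission 590 nm, with Rose Bengal sodium as the equivalency standard.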

[16] = qHTS assay to test for compound auto fluorescence at 460 nm (blue) in HepG2 cell free culture (AID 720685)
Method in brief: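 Compound (23 nL) or DMSO pinned into cell-free MEM with 10% FBS; blue fluorescence read at 405/460 nm excitation/emission, expressed as auto-fluorescence equivalency to triamterene.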

[17] = qHTS assay to test for compound auto fluorescence at 535 nm (green) in HepG2 cell free culture (AID 720686)
[18] = qHTS assay to test for compound auto fluorescence at 460 nm (blue) in HepG2 cells (AID 720687)
Method in brief: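 HepG2 cells in MEM with 10% FBS, attached overnight at 37 C, were exposed to compound or DMSO for 1 hr at 37 C, 5% CO2. Blue fluorescence was read at 405/460 nm, with triamterene as reference fluorophore.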

[19] = molecular target: Glucocorticoid receptor (Homo sapiens) (UniProt P04150); test: qHTS assay to identify small molecule agonists of the glucocorticoid receptor (GR) signaling pathway (AID 720691; active means well fitted activation curve with a large enough effect in the signal ratio in the repeat runs, not every such curve was filed as active; the % refers to the signal ratio)
Chain of Glucocorticoid receptor (Homo sapiens) (P04150 whole entry, looked up): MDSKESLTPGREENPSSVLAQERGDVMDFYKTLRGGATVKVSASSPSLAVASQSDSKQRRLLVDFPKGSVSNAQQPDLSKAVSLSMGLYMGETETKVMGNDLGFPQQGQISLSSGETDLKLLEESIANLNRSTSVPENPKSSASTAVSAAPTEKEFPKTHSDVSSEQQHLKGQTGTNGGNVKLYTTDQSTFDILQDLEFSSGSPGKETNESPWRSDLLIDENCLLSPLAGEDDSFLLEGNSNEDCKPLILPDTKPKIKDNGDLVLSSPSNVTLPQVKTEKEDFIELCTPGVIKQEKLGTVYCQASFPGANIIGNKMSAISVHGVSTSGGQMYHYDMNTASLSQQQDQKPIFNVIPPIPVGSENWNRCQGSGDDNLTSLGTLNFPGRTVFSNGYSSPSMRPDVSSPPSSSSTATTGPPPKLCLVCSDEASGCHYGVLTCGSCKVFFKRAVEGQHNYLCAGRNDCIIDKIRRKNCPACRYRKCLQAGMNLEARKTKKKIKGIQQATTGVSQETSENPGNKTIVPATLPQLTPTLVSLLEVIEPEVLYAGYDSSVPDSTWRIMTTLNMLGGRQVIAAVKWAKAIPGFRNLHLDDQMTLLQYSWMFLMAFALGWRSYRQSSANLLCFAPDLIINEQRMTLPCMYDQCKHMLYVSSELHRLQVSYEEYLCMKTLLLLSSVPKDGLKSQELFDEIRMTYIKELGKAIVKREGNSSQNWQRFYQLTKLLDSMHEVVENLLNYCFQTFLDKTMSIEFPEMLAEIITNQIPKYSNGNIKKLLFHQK
Method in brief: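 Reporter read-out: fluorescence intensity following 2 h room-temperature LiveBLAzer B/G FRET substrate loading. Prior step: GR-bla HeLa cells held 4 h, then treated 18 h at 37 C.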

[20] = molecular target: Glucocorticoid receptor (Homo sapiens) (UniProt P04150); test: qHTS assay to identify small molecule antagonists of the glucocorticoid receptor (GR) signaling pathway (AID 720692; active means well fitted inhibition curve with a large enough effect in the signal ratio in the repeat runs, not every such curve was filed as active; the % refers to the signal ratio)
Method in brief: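 Dexamethasone (5 nM final) stimulated a stably integrated GRE-beta-lactamase reporter in HeLa cells during 18 h co-incubation with compounds; signal was quantified as fluorescence intensity of B/G FRET substrate after 2 h.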

Measured: Potency

CN(C)C(=O)C(c1ccccc1)c1ccccc1
not listed: [19] | [20]
inactive: all other assays above

CN(C)C(=O)Nc1cccc(C(F)(F)F)c1
not listed: [19] | [20]
inactive: all other assays above

Cc1ccc(O)c(C)c1
inactive: all assays above

Cl/C=C/Cl
inactive: all assays above

CNC(=O)O/N=C/C(C)(C)SC
not listed: [6]
inactive: all other assays above

O=[N+]([O-])c1ccc(Cl)cc1
inactive: all assays above

CCCOC(=O)c1ccccc1C(=O)OCCC
not listed: [6] | [19] | [20]
inactive: all other assays above

c1ccc2c(c1)CCCC2
not listed: [6]
inactive: all other assays above

CC(C)(C)C(=O)CCl
inactive: all assays above

CCCCC(CC)C(=O)Cl (stereo unspecified)
inactive: all assays above

Cc1cccc(C)c1NC(=O)CN1CCCC1=O
inactive: all assays above

CC(C)CCCCCCOC(=O)c1ccccc1C(=O)OCCCCCCC(C)C
inactive: all assays above

OCC(O)CCl (stereo unspecified)
inactive: all assays above

CN(C)CCC#N
inactive: all assays above

COc1nc(NC(C)C)nc(NC(C)C)n1
inactive: all assays above

FC(F)(F)c1ccc(Cl)cc1
inactive: all assays above

Clc1cnc(Oc2ccc(Oc3ncc(Cl)cc3Cl)cc2)c(Cl)c1
active: [6] 10.7 µM and 48.6 µM
inactive: all other assays above

CC(=O)C1CCOC1=O (stereo unspecified)
inactive: all assays above

Cc1cccc(C)c1N
inactive: all assays above

COC(=O)Nc1cccc(OC(=O)Nc2cccc(C)c2)c1
active: [5] 7.7 µM | [6] 2.73 µM and 3.86 µM
inactive: all other assays above

C=CC#N
inactive: all assays above

CCOc1ccc(N)cc1
inactive: all assays above

COS(=O)(=O)OC
inactive: all assays above

COP(=S)(OC)SCN1C(=O)c2ccccc2C1=O
inactive: all assays above

ClCCOCCCl
inactive: all assays above

O=C(O)COc1ccccc1
inactive: all assays above

O=C(O)C1C(C(=O)O)C2(Cl)C(Cl)=C(Cl)C1(Cl)C2(Cl)Cl (stereo unspecified)
inactive: all assays above

CSc1nnc(C(C)(C)C)c(=O)n1N
inactive: all assays above
